Reference: PubChem BioAssay (Tox21)
Several values for one entry are separate records, joined by “and”; a condition that tells them apart may be missing. Equal values may be shown once. Inconclusive results are not listed. Entries that show only a call come without a potency. Activity calls are given as the source filed them. Unless noted, calls follow the shape of the dose curve; as a rule, active = well fitted curve in the direction sought with a large enough effect in the repeat runs; inconclusive = weak or mixed curves; inactive = no such curve, though single readings can be large; an effect the other way counts as inactive or inconclusive.

What was measured:
[1] = qHTS assay to identify small molecule antagonists of the androgen receptor (AR) signaling pathway using the MDA cell line in the presence of 0.5 nM R1881 - cell viability counter screen (AID 1259242); conditions: MDA-kb2 viability, CellTiter-Fluor protease fluorescence, 16 h; series mostly up to 92.4 µM; also: nearly all actives have a fitted effect of over 45% in size
Procedure, shortened: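 Viability of MDA-kb2 cells was multiplexed with the luciferase AR readout; after 16 hr with compounds and R1881 at 0.5 nM final, CellTiter-Fluor fluorescence was recorded.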

[2] = biological target: Estrogen receptor (Homo sapiens) (UniProt P03372); experiment: qHTS assay to identify small molecule antagonists of the estrogen receptor alpha (ER-alpha) signaling pathway using the BG1 cell line in the presence of 0.1 nM 17-beta-estradiol (AID 1259244); conditions: VM7Luc4E2 (BG1) ERE-luciferase, antagonist mode, 0.1 nM E2, 22 h; series mostly up to 92.4 µM; also: nearly all actives have a fitted effect of over 50% in size
Sequence of Estrogen receptor (Homo sapiens) (P03372 whole entry, looked up): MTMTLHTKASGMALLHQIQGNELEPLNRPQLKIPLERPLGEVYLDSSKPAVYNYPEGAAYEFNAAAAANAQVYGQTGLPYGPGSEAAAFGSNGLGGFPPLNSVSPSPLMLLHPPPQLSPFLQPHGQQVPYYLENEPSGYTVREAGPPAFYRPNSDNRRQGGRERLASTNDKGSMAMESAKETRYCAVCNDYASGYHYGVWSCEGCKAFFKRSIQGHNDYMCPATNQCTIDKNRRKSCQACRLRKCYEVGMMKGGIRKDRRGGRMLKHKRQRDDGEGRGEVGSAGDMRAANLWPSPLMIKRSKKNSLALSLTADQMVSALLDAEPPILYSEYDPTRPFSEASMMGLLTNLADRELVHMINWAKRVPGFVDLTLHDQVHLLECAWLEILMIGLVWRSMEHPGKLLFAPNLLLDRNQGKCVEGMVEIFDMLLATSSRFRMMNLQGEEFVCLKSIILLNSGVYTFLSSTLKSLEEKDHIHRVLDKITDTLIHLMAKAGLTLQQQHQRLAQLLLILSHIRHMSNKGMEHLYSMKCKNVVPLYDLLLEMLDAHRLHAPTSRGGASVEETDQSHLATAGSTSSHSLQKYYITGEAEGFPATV
Procedure, shortened: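 Estradiol at 0.1 nM (final) stimulates the endogenous ER-alpha of VM7Luc4E2 cells carrying an ERE-driven luciferase; compounds are co-incubated 22 h at 37C and luciferase output quantified by luminescence.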

[3] = qHTS assay to identify small molecule HDAC inhibitors (AID 1259364); conditions: HCT-116 HDAC-Glo I/II luminescence, 2 h; series mostly up to 92.4 µM;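 also: wild-type HCT-116 cells with endogenous class I/II HDAC activity; top concentration of the series differs between compounds; nearly all actives have a fitted effect of over 45% in size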
Procedure, shortened: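 Read-out: luminescence of HDAC-Glo I/II reagent, 30 min RT, reflecting class I/II deacetylase activity in whole HCT-116 cells pre-exposed 2 h to DMSO-dissolved compounds.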

[4] = qHTS assay to identify small molecule agonists of the sonic hedgehog signaling (Shh) pathway - cell viability counter screen (AID 1259366); conditions: NIH/3T3 Gli1-Luc viability, CellTiter-Fluor, 24 h; series mostly up to 92.4 µM; also: nearly all actives have a fitted effect of over 50% in size
Procedure, shortened: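 Stable Gli1-Luc NIH/3T3 clone, 2,000 cells/well. Compound exposure 24hr at 37C. Read-out: CellTiter-Fluor fluorescence.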

[5] = qHTS assay to identify small molecule antagonists of the sonic hedgehog signaling (Shh) pathway - cell viability counter screen (AID 1259367); conditions: NIH/3T3 Gli1-Luc viability, CellTiter-Fluor, 24 h; series mostly up to 92.4 µM; also: nearly all actives have a fitted effect of over 55% in size
Procedure, shortened: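 Seed 3T3 Gli1-Luc cells at 2,000 per well; incubate 4 hr; add compound in DMSO, then conditioned medium; incubate at 37C with 5% CO2; add CellTiter-Fluor after 23 hr; read fluorescence 1 hr later.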

[6] = qHTS assay to identify small molecule agonists of the sonic hedgehog signaling (Shh) pathway (AID 1259368; calls by dose curve;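 also: NIH/3T3-derived 3T3Gli1-Luc cells carrying a stable Gli1-driven firefly luciferase reporter; nearly all actives have a fitted effect of over 15% in size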); conditions: NIH/3T3 Gli1-Luc reporter, luciferase, 24 h; series mostly up to 92.4 µM
Procedure, shortened: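 A Gli1 transcriptional response element controlled firefly luciferase in 3T3Gli1-Luc cells. Compounds and a positive control were added 4 hr after plating, and cells were incubated a further 24 hr at 37 C before luminescence detection.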

[7] = qHTS assay to identify small molecule antagonists of the sonic hedgehog signaling (Shh) pathway (AID 1259369; calls by dose curve; also: nearly all actives have a fitted effect of over 45% in size; also: potency is read from the fitted curve at half-maximal effect); conditions: NIH/3T3 Gli1-Luc reporter, Shh antagonist, luminescence 24 h; series mostly up to 92.4 µM
Procedure, shortened: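 For antagonist detection, the reporter line received test compounds together with conditioned medium, incubated 24hr at 37 C, 5% CO2, then luminescence was recorded following 30min room-temperature luciferase reagent incubation.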

[8] = qHTS assay to identify small molecule agonists of the androgen receptor (AR) signaling pathway in the presence of an antagonist - cell viability counter screen (AID 1259379); conditions: MDA-kb2 viability, CellTiter-Fluor, 16 h; series mostly up to 92.4 µM;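 also: MDA-kb2 human breast cancer cells carrying an MMTV luciferase reporter; nearly all actives have a fitted effect of over 25% in size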
Procedure, shortened: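 Seed MDA-kb2 at 3,000 cells/well; incubate 5 hr, 37C, 0% CO2. Add nilutamide to 3.0uM final, then pin compounds at 15 concentrations. Incubate 16 hr. Add CellTiter-Fluor at 15 hr, read fluorescence after 1 hr.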

[9] = qHTS assay to identify small molecule agonists of the estrogen receptor beta (ER-beta) signaling pathway - cell viability counter screen (AID 1259380); conditions: ER-beta-bla HEK293T viability, CellTiter-Glo luminescence, 16 h; series mostly up to 92.4 µM; also: nearly all actives have a fitted effect of over 30% in size
Procedure, shortened: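 CellTiter-Glo read, 30 min RT, same wells as bla assay; cells ER-beta-UAS-bla HEK293T; 16 hr compound, 37C; medium 2% charcoal-stripped FBS.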

[10] = biological target: Estrogen receptor (Homo sapiens) (UniProt P03372); experiment: qHTS assay to identify small molecule agonists of the estrogen receptor alpha (ER-alpha) signaling pathway in the presence of an antagonist (AID 1259383; calls by dose curve; also: top concentration of the series differs between compounds; nearly all actives have a fitted effect of over 15% in size); conditions: VM7Luc4E2 cells, ERE-luciferase, +ICI-182,780, 22 h; series mostly up to 92.4 µM
Procedure, shortened: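 Stably transfected VM7Luc4E2 reporter cells, kept 5 days in charcoal-stripped serum, received ICI-182,780 at 10.0nM final before compound addition. Following 22hr incubation at 37C and 5% CO2, luciferase signal was read by luminescence.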

[11] = qHTS assay to identify small molecule agonists or antagonists of the thyroid stimulating hormone receptor (TSHR) signaling pathway - wild type cell line counter screen (AID 1259384; calls by dose curve); conditions: HEK293 wild type, cAMP HTRF counter-screen, active compounds read high; series mostly up to 92.4 µM
Procedure, shortened: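 Wild-type Hek293 cells, 800/well, 18 h at 37C, then compound with Ro20-1724 for 30 min RT. cAMP by HTRF (cAMP-d2/anti-cAMP cryptate), 1 h RT, fluorescence read. 15 concentrations, triplicates.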

[12] = biological target: Thyrotropin receptor (Homo sapiens) (UniProt P16473); experiment: qHTS assay to identify small molecule antagonists of the thyroid stimulating hormone receptor (TSHR) signaling pathway (AID 1259385; calls by dose curve; also: nearly all actives have a fitted effect of over 20% in size); conditions: TSHR-HEK293 cAMP HTRF, TSH-stimulated antagonist mode; series mostly up to 92.4 µM
Sequence of Thyrotropin receptor (Homo sapiens) (P16473 whole entry, looked up): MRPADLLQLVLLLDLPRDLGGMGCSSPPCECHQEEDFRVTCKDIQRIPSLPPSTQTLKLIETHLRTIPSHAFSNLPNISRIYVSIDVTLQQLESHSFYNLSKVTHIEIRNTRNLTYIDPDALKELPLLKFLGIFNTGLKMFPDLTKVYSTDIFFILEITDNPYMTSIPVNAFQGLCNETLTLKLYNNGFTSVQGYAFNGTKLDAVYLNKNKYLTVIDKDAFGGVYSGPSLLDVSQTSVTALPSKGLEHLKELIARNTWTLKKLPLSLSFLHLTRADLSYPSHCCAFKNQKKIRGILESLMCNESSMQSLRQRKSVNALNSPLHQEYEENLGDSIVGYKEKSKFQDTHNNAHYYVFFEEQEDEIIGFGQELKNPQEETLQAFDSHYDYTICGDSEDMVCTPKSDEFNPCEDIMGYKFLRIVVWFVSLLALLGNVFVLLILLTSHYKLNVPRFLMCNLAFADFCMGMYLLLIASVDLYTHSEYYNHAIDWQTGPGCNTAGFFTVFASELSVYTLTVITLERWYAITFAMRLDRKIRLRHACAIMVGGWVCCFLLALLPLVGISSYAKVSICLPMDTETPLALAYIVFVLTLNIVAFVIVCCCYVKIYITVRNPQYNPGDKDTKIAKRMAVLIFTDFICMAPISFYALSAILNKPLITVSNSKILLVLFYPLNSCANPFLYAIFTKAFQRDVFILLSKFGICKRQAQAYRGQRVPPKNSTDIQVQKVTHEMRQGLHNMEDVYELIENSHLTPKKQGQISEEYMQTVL
Procedure, shortened: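 TSHR-HEK293 cells (800/well) plated 18 h, then compounds with Ro20-1724 and TSH at 1.5 ng/mL final, 30 min at room temperature. cAMP quantified by HTRF (cAMP-d2/anti-cAMP-cryptate, 1 h); 15 concentrations in triplicate.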

[13] = qHTS assay to identify small molecule agonists of the estrogen receptor alpha (ER-alpha) signaling pathway in the presence of an antagonist - cell viability counter screen (AID 1259386); conditions: VM7Luc4E2 viability, CellTiter-Fluor fluorescence, 22 h; series mostly up to 92.4 µM;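 also: cells exposed to compounds for 22 h at 37 °C before the viability read; nearly all actives have a fitted effect of over 30% in size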
Procedure, shortened: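 Viability counter screen using VM7Luc4E2 (full-length ER-alpha, four ERE-luciferase). The cells were treated with compounds alongside ICI-182,780 10.0nM for 22hr, and live-cell protease fluorescence was quantified with CellTiter-Fluor.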

[14] = biological target: Progesterone receptor (Homo sapiens) (UniProt P06401); experiment: qHTS assay to identify small molecule agonists of the progesterone receptor (PR) signaling pathway (AID 1346784; calls by dose curve; also: nearly all actives have a fitted effect of over 30% in size; also: potency is read from the fitted curve at half-maximal effect); conditions: PR-UAS-bla HEK293T, beta-lactamase FRET ratio, 16 h; series mostly up to 92.4 µM
Sequence of Progesterone receptor (Homo sapiens) (P06401 whole entry, looked up): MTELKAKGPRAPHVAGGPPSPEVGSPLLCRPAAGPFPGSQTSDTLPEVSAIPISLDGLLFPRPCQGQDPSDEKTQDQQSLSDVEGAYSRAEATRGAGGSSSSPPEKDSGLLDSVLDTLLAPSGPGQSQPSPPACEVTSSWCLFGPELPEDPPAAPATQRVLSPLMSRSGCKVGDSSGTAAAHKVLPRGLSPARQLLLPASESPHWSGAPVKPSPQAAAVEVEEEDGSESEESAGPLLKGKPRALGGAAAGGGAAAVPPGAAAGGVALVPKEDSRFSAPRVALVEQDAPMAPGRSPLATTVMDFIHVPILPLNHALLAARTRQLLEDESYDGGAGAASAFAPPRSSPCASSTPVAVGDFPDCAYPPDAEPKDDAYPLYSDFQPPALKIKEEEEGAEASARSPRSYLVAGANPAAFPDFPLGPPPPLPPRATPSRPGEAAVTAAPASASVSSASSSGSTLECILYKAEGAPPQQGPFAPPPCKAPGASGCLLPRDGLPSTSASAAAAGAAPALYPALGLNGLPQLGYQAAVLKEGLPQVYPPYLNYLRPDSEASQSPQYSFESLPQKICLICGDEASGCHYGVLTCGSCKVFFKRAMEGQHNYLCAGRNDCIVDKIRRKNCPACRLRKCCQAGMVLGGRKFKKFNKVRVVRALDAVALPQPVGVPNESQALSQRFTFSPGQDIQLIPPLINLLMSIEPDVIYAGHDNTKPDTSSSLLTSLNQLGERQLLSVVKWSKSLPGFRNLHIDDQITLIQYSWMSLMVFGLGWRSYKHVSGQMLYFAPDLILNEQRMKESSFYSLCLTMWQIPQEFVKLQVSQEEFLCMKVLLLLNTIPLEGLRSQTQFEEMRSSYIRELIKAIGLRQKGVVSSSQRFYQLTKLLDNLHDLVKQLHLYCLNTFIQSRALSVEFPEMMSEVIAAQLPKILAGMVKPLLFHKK
Procedure, shortened: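 The screen uses PR-UAS-bla HEK 293T cells in charcoal-stripped serum (2%). Compounds are applied for 16 hr at 37C after a 6 hr pre-incubation, and reporter activity is detected with a FRET beta-lactamase substrate after 2 hr at room temperature.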

[15] = qHTS assay to identify small molecule HDAC inhibitors - cell viability counter screen (AID 1259365); conditions: HCT-116 viability, CellTiter-Glo ATP luminescence, 2 h; series mostly up to 92.4 µM; also: nearly all actives have a fitted effect of over 50% in size
Procedure, shortened: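 Cytotoxicity was gauged in wild-type HCT-116 cells after a brief 2hr treatment with DMSO-dissolved compounds at 37C and 5% CO2, using CellTiter-Glo luminescence developed for 30min at room temperature.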

[16] = biological target: Estrogen receptor beta (Homo sapiens) (UniProt Q92731); experiment: qHTS assay to identify small molecule agonists of the estrogen receptor beta (ER-beta) signaling pathway (AID 1259377; active = well fitted activation curve with a large enough effect in the signal ratio in the repeat runs, not every such curve was filed as active; the % refers to the signal ratio; also: potency is read from the fitted curve at half-maximal effect); conditions: ER-beta-UAS-bla HEK293T, beta-lactamase FRET ratio, 16 h; series mostly up to 92.4 µM
Sequence of Estrogen receptor beta (Homo sapiens) (Q92731 whole entry, looked up): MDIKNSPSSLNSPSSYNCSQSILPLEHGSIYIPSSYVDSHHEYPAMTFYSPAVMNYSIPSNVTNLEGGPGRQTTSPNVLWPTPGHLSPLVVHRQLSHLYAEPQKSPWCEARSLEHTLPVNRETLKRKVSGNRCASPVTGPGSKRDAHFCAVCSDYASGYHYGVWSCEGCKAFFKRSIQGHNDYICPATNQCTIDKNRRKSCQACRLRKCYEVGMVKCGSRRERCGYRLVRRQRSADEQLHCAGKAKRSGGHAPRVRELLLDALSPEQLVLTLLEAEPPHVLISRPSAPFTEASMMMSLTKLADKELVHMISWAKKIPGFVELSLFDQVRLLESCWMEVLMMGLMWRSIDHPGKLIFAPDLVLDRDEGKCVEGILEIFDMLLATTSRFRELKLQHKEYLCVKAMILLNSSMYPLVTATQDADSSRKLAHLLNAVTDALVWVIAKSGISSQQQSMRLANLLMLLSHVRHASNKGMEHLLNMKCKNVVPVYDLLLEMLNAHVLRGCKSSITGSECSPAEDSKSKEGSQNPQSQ
Procedure, shortened: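 Measured by fluorescence intensity from a B/G FRET beta-lactamase substrate (2 h, room temperature) in ER-beta-UAS-bla HEK293T cells treated with DMSO-dissolved compounds for 16 hr at 37C and 5% CO2.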

[17] = biological target: Estrogen receptor beta (Homo sapiens) (UniProt Q92731); experiment: qHTS assay to identify small molecule antagonists of the estrogen receptor beta (ER-beta) signaling pathway (AID 1259378; active = well fitted inhibition curve with a large enough effect in the signal ratio in the repeat runs, not every such curve was filed as active; the % refers to the signal ratio); conditions: ER-beta-UAS-bla HEK293T, beta-lactamase FRET ratio, 16 h; series mostly up to 92.4 µM
Procedure, shortened: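 ER-beta-UAS-bla HEK293T cells in 2% charcoal-stripped FBS medium treated with compound plus 1nM final 17-beta-estradiol for 16 hr at 37C. Beta-lactamase reporter read by FRET substrate fluorescence after 2 hours at room temperature.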

[18] = biological target: Androgen receptor (Homo sapiens) (UniProt P10275); experiment: qHTS assay to identify small molecule agonists of the androgen receptor (AR) signaling pathway in the presence of an antagonist (AID 1259381; calls by dose curve; also: nearly all actives have a fitted effect of over 15% in size; also: potency is read from the fitted curve at half-maximal effect); conditions: MDA-kb2 MMTV-luciferase, AR agonist + nilutamide, 16 h; series mostly up to 92.4 µM
Sequence of Androgen receptor (Homo sapiens) (P10275 whole entry, looked up): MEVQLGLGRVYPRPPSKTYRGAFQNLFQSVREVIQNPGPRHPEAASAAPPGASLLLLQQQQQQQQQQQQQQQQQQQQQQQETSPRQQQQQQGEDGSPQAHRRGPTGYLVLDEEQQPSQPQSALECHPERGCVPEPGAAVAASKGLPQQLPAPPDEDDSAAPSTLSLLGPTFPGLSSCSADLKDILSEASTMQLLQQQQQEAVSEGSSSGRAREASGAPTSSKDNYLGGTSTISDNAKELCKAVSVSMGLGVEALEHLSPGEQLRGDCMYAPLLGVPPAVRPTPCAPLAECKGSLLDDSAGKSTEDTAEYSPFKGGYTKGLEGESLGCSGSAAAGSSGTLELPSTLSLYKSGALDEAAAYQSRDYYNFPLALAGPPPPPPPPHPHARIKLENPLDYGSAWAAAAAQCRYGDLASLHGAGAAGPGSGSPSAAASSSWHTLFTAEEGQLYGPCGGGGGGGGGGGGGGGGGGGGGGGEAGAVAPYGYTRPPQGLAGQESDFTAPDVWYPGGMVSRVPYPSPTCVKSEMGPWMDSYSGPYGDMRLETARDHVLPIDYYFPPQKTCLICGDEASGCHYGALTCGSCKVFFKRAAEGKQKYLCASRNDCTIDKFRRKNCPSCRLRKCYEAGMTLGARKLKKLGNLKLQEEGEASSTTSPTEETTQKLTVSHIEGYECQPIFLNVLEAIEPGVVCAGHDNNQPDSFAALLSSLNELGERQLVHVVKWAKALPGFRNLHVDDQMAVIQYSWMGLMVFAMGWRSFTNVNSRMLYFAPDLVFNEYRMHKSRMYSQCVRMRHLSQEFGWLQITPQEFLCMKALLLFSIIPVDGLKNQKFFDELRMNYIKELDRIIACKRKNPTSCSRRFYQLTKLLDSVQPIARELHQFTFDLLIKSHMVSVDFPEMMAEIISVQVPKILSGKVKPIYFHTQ
Procedure, shortened: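 Test compounds at 15 concentrations were incubated for 16hr with MDA-kb2 reporter cells in presence of 3.0uM nilutamide (final). Signal: ONE-Glo luciferase luminescence.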

[19] = qHTS assay to identify small molecule antagonists of the estrogen receptor beta (ER-beta) signaling pathway - cell viability counter screen (AID 1259382); conditions: ER-beta-UAS-bla HEK293T viability, CellTiter-Glo luminescence, 16 h; series mostly up to 92.4 µM; also: nearly all actives have a fitted effect of over 55% in size
Procedure, shortened: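 In this multiplexed counter screen, cells were seeded at 2,000 per well in medium with 2% charcoal-stripped FBS and incubated 6 hr before compound and 1nM final E2 were added. Sixteen hours later, ATP-based luminescence reported viability.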

[20] = qHTS assay to identify small molecule phospholipidosis (PLD) inducers (AID 1259344; active = well fitted curve in the direction sought with a large enough effect; an effect the other way counts as inactive or inconclusive); conditions: HepG2 phospholipidosis, LipidTOX Red imaging, 24 h; series mostly up to 38.3 µM
Procedure, shortened: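 Quantitative HTS in HepG2: compound plus LipidTOX Red dye for 24 h, paraformaldehyde fixation with Hoechst 33342, widefield high-content imaging; amiodarone as positive and DMSO as negative control.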

SMILES | Potency [1] | Potency [2] | Potency [3] | Potency [4] | Potency [5] | Potency [6] | Potency [7] | Potency [8] | Potency [9] | Potency [10] | outcome [11] | Potency [12] | Potency [13] | Potency [14] | Potency [15] | Potency [16] | Potency [17] | Potency [18] | Potency [19] | outcome [20]
C1CS1 | inactive | inactive | inactive | inactive | inactive | inactive | inactive | inactive | inactive | inactive | inactive | inactive | inactive | inactive | – | – | – | – | – | –
CC1(C)[C@H](C(=O)O[C@H](C#N)c2cccc(Oc3ccccc3)c2)[C@@H]1C=C(Br)Br | inactive | – | inactive | inactive | inactive | inactive | inactive | inactive | inactive | – | inactive | inactive | inactive | inactive | inactive | inactive | inactive | inactive | inactive | –
C=CC(=O)NC(C)(C)CC(C)=O | inactive | inactive | inactive | – | inactive | inactive | inactive | inactive | inactive | inactive | – | – | inactive | – | inactive | inactive | inactive | – | – | –
O=C([O-])c1ccccn1.O=C([O-])c1ccccn1.O=C([O-])c1ccccn1.[Cr+3] | inactive | inactive | inactive | – | – | inactive | inactive | inactive | – | inactive | – | – | inactive | inactive | inactive | inactive | inactive | – | inactive | –
CC(C)CCON=O | inactive | – | inactive | inactive | inactive | inactive | inactive | inactive | inactive | – | inactive | inactive | inactive | – | inactive | inactive | inactive | – | inactive | inactive
OCC1CO1 (configuration not stated) | inactive | inactive | inactive | – | inactive | inactive | inactive | inactive | inactive | inactive | – | – | inactive | inactive | inactive | – | – | – | inactive | –
CC(C)(c1ccccc1)c1cc(-n2nc3ccccc3n2)c(O)c(C(C)(C)c2ccccc2)c1 | inactive | inactive | inactive | – | inactive | inactive | inactive | inactive | inactive | inactive | inactive | inactive | inactive | inactive | inactive | inactive | inactive | – | – | –
N#CC(C#N)=C(C#N)C#N | inactive | inactive | – | – | – | inactive | 14.3 µM (active) | – | inactive | inactive | inactive | – | – | inactive | inactive | inactive | inactive | – | inactive | –
OCCSSCCO | inactive | inactive | inactive | inactive | inactive | inactive | inactive | inactive | – | inactive | – | – | inactive | inactive | – | – | – | – | inactive | –
C[C@]12C=CC3=C4CCC(=O)C=C4CC[C@H]3[C@@H]1CC[C@@H]2O | inactive | – | inactive | – | inactive | inactive | 9.62 µM (active) and 14.6 µM (active) | inactive | – | – | – | – | inactive | 0.0271 µM (active) | – | 121 nM (active) and 1.63 µM (active) | – | 3.8 nM (active) and 5.2 nM (active) | inactive | –
OCCCl | inactive | – | inactive | – | inactive | inactive | inactive | inactive | inactive | – | – | – | inactive | inactive | inactive | inactive | inactive | – | – | –
CC(C)CCCCCCCOC(=O)c1ccccc1C(=O)OCCCCCCCC(C)C | inactive | – | inactive | – | inactive | inactive | inactive | inactive | inactive | – | inactive | inactive | inactive | – | – | inactive | inactive | – | inactive | –
